In PubChem BioAssay AID933 (National Center for Advancing Translational Sciences (NCATS), 2007):
Where “and” joins values, the source holds several entries; their conditions need not be identical. Identical values can stand only once. Inconclusive results are not listed. Calls of active or inactive are those of the source. The call rests on the fitted dose curve; in most records, active means well fitted activation curve with a large enough effect in the signal ratio, with a control signal flat; inconclusive means small, poorly fitted or top-dose-only effect, or a change in a side signal; inactive means flat fitted curve, though single readings scatter; the % refers to the signal ratio.

These compounds were tested against Thyrotropin receptor (Homo sapiens) (UniProt P16473) (assay: Secondary Concentration-Response Assay for Agonists of the Thyroid Stimulating Hormone Receptor: HTRF Activity Detection). Conditions: HEK293-TSHR cells, cAMP HTRF ratio, 30 min; series mostly up to 91.7 µM; activation: at the top concentration.
Method in brief: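 Orthogonal confirmation in a separate TSHR-transfected HEK 293 line: cells in medium with 10 % FCS and 100 uM RO 20-1724 got compound for 30 min at room temperature. cAMP was measured by HTRF (d2-cAMP/anti-cAMP antibody), 615/660 nm emission.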
Potency means the concentration at half of the fitted maximal effect.
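Wherever activation is given: HEK 293 cells stably expressing human TSHR with RO 20-1724 phosphodiesterase inhibitor; % of control where 0% means no effect.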

Sequence of Thyrotropin receptor (Homo sapiens) (P16473 whole entry, looked up): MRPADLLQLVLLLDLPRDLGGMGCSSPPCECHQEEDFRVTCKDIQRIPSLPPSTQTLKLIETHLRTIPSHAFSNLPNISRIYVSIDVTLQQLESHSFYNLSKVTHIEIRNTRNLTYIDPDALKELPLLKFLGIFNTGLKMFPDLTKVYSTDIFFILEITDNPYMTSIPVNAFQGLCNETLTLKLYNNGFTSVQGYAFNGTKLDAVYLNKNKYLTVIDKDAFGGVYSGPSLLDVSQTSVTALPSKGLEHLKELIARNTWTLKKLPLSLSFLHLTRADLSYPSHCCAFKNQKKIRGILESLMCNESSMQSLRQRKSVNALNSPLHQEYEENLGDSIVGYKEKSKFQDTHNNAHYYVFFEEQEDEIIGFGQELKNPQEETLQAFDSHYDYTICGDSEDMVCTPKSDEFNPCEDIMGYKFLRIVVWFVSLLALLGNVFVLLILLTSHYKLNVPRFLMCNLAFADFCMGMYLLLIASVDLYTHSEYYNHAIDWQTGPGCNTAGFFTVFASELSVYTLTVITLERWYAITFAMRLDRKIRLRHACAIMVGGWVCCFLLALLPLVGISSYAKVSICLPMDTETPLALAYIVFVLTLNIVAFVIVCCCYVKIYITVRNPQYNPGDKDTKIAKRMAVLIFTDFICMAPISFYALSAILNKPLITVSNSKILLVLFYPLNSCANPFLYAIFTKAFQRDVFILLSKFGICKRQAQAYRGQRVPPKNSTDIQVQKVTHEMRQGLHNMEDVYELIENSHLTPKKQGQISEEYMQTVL

activation, inactive:
CCCN1C(=O)c2ccccc2NC1c1ccc(OC)cc1OC (stereo not given) 3.69%
CCOC(=O)N1CCC(NC(=O)c2ccc(CNS(=O)(=O)c3ccc(F)cc3)cc2)CC1 0.984% [at 0.00035 µM]
O=C(CN(Cc1ccc(F)cc1)S(=O)(=O)c1ccccc1)N1CCCCC1 0.34% [at 0.00035 µM]
COC(=O)CNC(=O)C12CC3(C)CC(C)(CC(C)(C3)C1)C2 0.274% [at 0.00035 µM]
CC1=CCC2C(=O)N(c3ccc(Br)cc3C)C(=O)C2C1 (stereo not given) 0.113% [at 0.00035 µM]
Cc1ccccc1N1C(=O)c2ccccc2N2C(=O)c3ccccc3C12 (stereo not given) 1.03%
CCCN1C(=O)c2ccccc2NC1c1ccc(OC)c(CSc2ccccn2)c1 (stereo not given) 3.44%
Cc1nn(C)c(C)c1S(=O)(=O)N(CC(=O)Nc1ccccn1)c1ccc(C(C)C)cc1 -0.155% [at 0.00035 µM]
COc1cccc(OCc2cc(C3Nc4ccccc4C(=O)N3c3ccccc3)ccc2OC)c1 (stereo not given) 1.73%
COc1ccc(C2Nc3ccccc3C(=O)N2Cc2ccccc2)cc1Oc1ccc(NC(C)=O)cc1 (stereo not given) 7.11%
COc1ccc(C=O)cc1COc1ccc(NC(C)=O)cc1 4.44%
COc1ccc(C2Nc3ccccc3C(=O)N2Cc2ccco2)cc1COc1ccccc1F (stereo not given) 0.526%
COc1cccc(CN2C(=O)CN(C3CCCCC3)C(=O)C2c2ccc(F)cc2)c1 (stereo not given) 0.406% [at 0.00035 µM]
NC(=O)c1nsc(C(=O)N(CC(=O)NC2CCCC2)Cc2ccc3c(c2)OCO3)c1N 0.815%
CCOc1cc(C2Nc3ccccc3C(=O)N2c2ccccc2)ccc1O (stereo not given) 1.67%
Cc1noc(/C=C/c2ccco2)c1S(=O)(=O)N1CCC(C(=O)NCc2ccco2)CC1 -0.595% [at 0.00035 µM]
O=C1c2ccccc2NC(c2ccccc2O)N1Cc1ccco1 (stereo not given) 0.199%
O=C(CN(Cc1ccccc1Cl)C(=O)Cn1nnc(-c2cccs2)n1)NCC1CCCO1 (stereo not given) 0.671% [at 0.00035 µM]
COc1ccc(C2Nc3ccccc3C(=O)N2Cc2ccccc2)cc1COc1ccc(C(N)=O)cc1 (stereo not given) 17.6%
O=C1c2ccccc2NC(c2ccc3c(c2)OCO3)N1Cc1ccco1 (stereo not given) 1.3%
CCN(CC)CCN1C(=O)c2ccccc2NC1c1ccccc1F (stereo not given) 1.17%
O=C(c1cc(-c2cccs2)on1)N1CCCc2ccccc21 0.238% [at 0.00035 µM]
O=C(CSc1nnc(-c2ccccc2)n1Cc1ccco1)Nc1ccc2c(c1)OCCO2 -0.544% [at 0.00035 µM]
COC(=O)C1=C(C)OC(N)=C(C#N)C1C1CCCCC1 (stereo not given) -0.764% [at 0.00035 µM]
CC(=O)Nc1ccc(S(=O)(=O)N(C)c2ccccc2)cc1 -0.796% [at 0.00035 µM]
COc1ccc(C2Nc3ccccc3C(=O)N2Cc2ccccc2)cc1COc1ccc([N+](=O)[O-])cc1 (stereo not given) 1.19%
COc1cc(C2Nc3ccccc3C(=O)N2c2ccc3c(c2)OCCO3)ccc1OCC(C)C (stereo not given) 1%
COc1ccc(C2Nc3ccccc3C(=O)N2Cc2ccco2)cc1COc1ccccc1 (stereo not given) 2.37%
O=C1c2ccccc2NC(c2ccccc2)N1c1ccc(O)cc1 (stereo not given) 1.31%
O=C(c1ccco1)N(Cc1cccs1)c1ccc(O)cc1 1.56%

Potency, active:
COc1ccc(CN(Cc2ccccc2)C(=O)c2ccc(O)cc2)cc1COc1ccc(NC(C)=O)cc1 28.2 µM
COc1ccc(C(=O)N(Cc2ccccc2)Cc2ccccc2)c(O)c1 25.1 µM
COc1ccc(C2Nc3ccccc3C(=O)N2Cc2ccccc2)cc1COc1ccc(NC(C)=O)cc1 (stereo not given) 7.08 µM and 3.55 µM

Potency, inactive:
COc1ccc(N2C(=O)c3ccccc3NC2c2ccc(OC)c(COc3ccccn3)c2)cc1 (stereo not given)
COc1ccc(C2Nc3ccccc3C(=O)N2Cc2ccco2)cc1CN1C(=O)c2ccccc2C1=O (stereo not given)
